# High-throughput results from PubChem BioAssay.
# In the library only some 9% were active in any assay of this set; here they are far more common.
# IMPase Li inh – cell-permeable IMPase inhibitors with lithium potentiation; CHO-M1 cells, IP1 TR-FRET (IP-One), carbachol + lithium; Potency, µM (titrated, usually from 59.4 µM), for inactives: at the highest dose activity, negative = IMPase inhibition, usual class: inhibitors; 210,000 tested, 0.35% active; AID 1457; active means well fitted curve in the direction sought with a large enough effect; inconclusive means small, poorly fitted or top-dose-only effect, or another doubt; inactive means no such curve, though single readings can be large; an effect the other way counts as inactive or inconclusive;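 further: IP1 builds up when IMPase is blocked and the TR-FRET signal falls; plate controls were basal vehicle for no effect and high inhibitor control for full effect; nearly all actives have a fitted effect of over 50% in size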
#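 CHO-M1, 2000 cells/well, 16–30 h culture; cpd + low Li+, 30 min 37C; lysis with d2-IP1/Eu-anti-IP1 Ab, 10 min RT; TR-FRET 665/620 ratio and 620 channel; AC50 via Hill.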
# LMNA splice mod – LMNA splicing modulation; HeLa LMNA splicing GFP/RFP minigene ratio, 48 h; Potency, µM (titrated, usually from 46.1 µM), without a hit: top-dose ratio change, negative = inhibition, usual class: inhibitors; 200,000 tested, 0.01% active; AID 1487; active means well fitted inhibition curve with a large enough effect in the signal ratio, with a control signal flat, not every such curve was filed as active; inconclusive means small, poorly fitted or top-dose-only effect, or effect the other way, or a change in a side signal; the % refers to the signal ratio
#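 Read-out is the ratio of GFP to DsRed2 object intensity, acquired by 488 nm laser-scanning cytometry on HeLa lamin A-EGFP minigene reporter cells. Compound incubation 48 hrs at 37 °C in Opti-MEM with 2% FBS; DMSO 0.5% final.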
# ALDH1A1 block – ALDH1A1 (human) enzyme inhibition. P00352. Purified ALDH1A1, NADH fluorescence, propionaldehyde substrate. Potency, µM (series often up to 75.3 µM), for inactives: at the top dose activity, negative = inhibition, actives largely listed as inhibitors. 220,000 tested, 7.3% active. AID 1030;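 further: plate controls were no enzyme wells and a reference inhibitor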
# Target sequence (P00352 whole entry, looked up): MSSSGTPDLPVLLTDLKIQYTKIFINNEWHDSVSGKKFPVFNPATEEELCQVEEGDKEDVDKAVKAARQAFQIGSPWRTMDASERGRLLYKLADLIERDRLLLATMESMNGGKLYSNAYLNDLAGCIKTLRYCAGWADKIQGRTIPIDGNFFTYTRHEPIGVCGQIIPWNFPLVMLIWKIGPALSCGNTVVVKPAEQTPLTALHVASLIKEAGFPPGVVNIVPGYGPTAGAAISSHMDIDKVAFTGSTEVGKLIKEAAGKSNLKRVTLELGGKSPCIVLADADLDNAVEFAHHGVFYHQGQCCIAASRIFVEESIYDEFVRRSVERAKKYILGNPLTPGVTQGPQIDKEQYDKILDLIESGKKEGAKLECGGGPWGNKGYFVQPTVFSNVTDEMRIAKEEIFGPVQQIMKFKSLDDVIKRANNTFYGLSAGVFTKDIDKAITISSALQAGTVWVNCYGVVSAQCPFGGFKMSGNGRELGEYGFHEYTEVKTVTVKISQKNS
# Luc counter – counter-screen: inhibitors of Kinase-Glo firefly luciferase | Kinase-Glo luciferase, ATP luminescence, 8 min | Potency, µM (doses to about 38.3 µM), for the others: at the highest dose activity change, negative = inhibition, actives largely listed as inhibitors | 200,000 tested, 0.28% active | Q27757; active means well fitted curve in the direction sought with a large enough effect; inconclusive means small, poorly fitted or top-dose-only effect, or another doubt; inactive means no such curve, though single readings can be large; an effect the other way counts as inactive or inconclusive; further: nearly all actives have a fitted effect of over 60% in size
#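 Light output from Kinase-Glo luciferase with luciferin and 10 uM ATP in 50 mM imidazole pH 7.2, KCl, MgCl2, Tween 20, BSA; compound pin-delivered, 8-min ambient incubation, then luminescence read.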
# HPGD block – HPGD (human) dehydrogenase inhibition; AID 894; 150,000 tested, 4.3% active; Potency, µM, for the others: at the top dose activity change, negative = inhibition, usual class: inhibitors; P15428; purified HPGD, NADH fluorescence kinetic, PGE2 substrate
# Target sequence (P15428 whole entry, looked up): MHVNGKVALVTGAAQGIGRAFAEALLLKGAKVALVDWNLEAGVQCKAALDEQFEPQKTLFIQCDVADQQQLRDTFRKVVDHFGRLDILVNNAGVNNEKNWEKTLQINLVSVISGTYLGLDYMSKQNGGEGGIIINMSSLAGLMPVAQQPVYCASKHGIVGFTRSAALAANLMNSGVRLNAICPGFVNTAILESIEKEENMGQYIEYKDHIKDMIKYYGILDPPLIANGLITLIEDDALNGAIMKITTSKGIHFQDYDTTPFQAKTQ
#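 20 nM HPGD preincubated 15 min at room temperature with compound in 50 mM Tris-HCl pH 8, 0.01% Tween 20. Started with 1 mM NAD+ and 30 uM prostaglandin E2; NADH fluorescence (360/450 nm) read 5 times over 30-s intervals, last minus first.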
# * marks the source's active call; other numbers are inactive results; ? = inconclusive; . = no result given; [ ] = remark or other dose. Unless noted, the call rests on the fitted dose curve; in most records, active means well fitted inhibition curve with a large enough effect (not every such curve was filed as active); inconclusive means small, poorly fitted or top-dose-only effect, or another doubt; inactive means no such curve, though single readings can be large or run the other way. Unless noted, on the % scale 0 is the no-effect control and ±100 the full control effect; potency means the concentration at half of the fitted maximal effect.
SMILES,IMPase Li inh,LMNA splice mod,ALDH1A1 block,Luc counter,HPGD block
Cc1ccc(N2CCN(/N=C/c3ccccc3[N+](=O)[O-])CC2)cc1,12.0%,.,15.8µM*,-0.7%,.
Cc1cccc(/N=C/c2c(O)n(Cc3ccc4c(c3)OCO4)c(=O)c3ccccc23)n1,7.0%,3.5%[46 µM],17.2%,-2.2%,.
COc1ccc(/C=N/c2oc(C)c(C)c2C#N)c(OC)c1,0.1%,6.7%[46 µM],12.6µM*,0.6%,.
O=[N+]([O-])c1cc(F)c(N2CCCCC2)cc1N1CCOCC1,.,-3.5%,6.1%,.,.
Clc1cccc(Nc2c3c(nc4ncnn24)CCC3)c1,21.3%,-10.2%,?,5.8%,15.8µM*
O=C(CNc1ccc2ccccc2c1)N/N=C/c1cc2ccccc2nc1Cl,5.9%,?,22.4µM*,4.9%,-12.7%
COc1ccccc1CN1CC2(CCN(C(=O)c3ccncc3)CC2)C1,28.6%,.,-5.0%,-0.5%,-9.9%
COc1ccccc1-n1c(SCC(=O)NC(C)(C)C)nnc1-c1ccco1,3.5%,-13.0%,-4.5%,5.7%,15.8µM*
CC(C)C(=O)Nc1cccc(C(=O)Nc2nnc(C(C)C)s2)c1,-1.0%,-2.8%,-2.4%,-0.5%,-11.6%
COc1ccc(CC(=S)N2CCOCC2)cc1,19.3%[38.3 µM],-1.6%,8.91µM*,3.0%,?
CCC(C)N1CCNCC1 (stereo not drawn),-0.7%,16.5%[46 µM],6.4%,-1.1%,.
O=C(NCCc1ccc(Cl)cc1)C1CCN(S(=O)(=O)N2CCCC2)CC1,-12.8%[38.3 µM],8.4%,3.16µM*,-0.5%,-5.4%
Cn1c(=O)c(CCc2ccccc2)nc2cnc(Oc3ccccc3)nc21,2.6%,.,8.91µM*,-2.5%,-16.1%
CC1(C)CC(=O)C=C(OC(=O)c2ccc(Cl)cc2)C1,-3.1%,-3.7%,6.8%,4.6%,14.1µM*
CN(C)/C=C1\SC(=S)N(N2C(=O)C3C4C=CC(C4)C3C2=O)C1=O (stereo not drawn),7.7%,4.9%[46 µM],8.2%,1.7%,.
CN1CCN(CN2C(=O)C3C4C=CC(C3C2=O)C2C3C(=O)N(CN5CCN(C)CC5)C(=O)C3C42)CC1 (stereo not drawn),8.6%,.,-11.8%[13.5 µM],-11.8%[7.66 µM],-2.8%
CCSc1nc2nn(-c3ccccc3)c(=O)c-2c2n1CCCCC2,51.4%[38.3 µM],1.8%,2.51µM*,16.1%,-17.7%
COc1ccccc1/C=C1\SC(=S)N(N2C(=O)CCCC2=O)C1=O,12.2%,?,25.1µM*,4.0%,.
Cc1ccc(NC(=O)c2cc(S(=O)(=O)NCCC3=CCCCC3)ccc2F)cc1,15.5%,?,22.4µM*,3.0%,-21.2%
COc1ccc(NC(=S)NC(=O)c2csnn2)cc1,-0.3%,.,1.0%,.,.
Cc1ccccc1NC(=O)c1c2c(nc3ccccc13)CCC2,3.4%,10.3%[46 µM],11.9%,6.3%,.
O=C(CSc1nc2cc3ccccc3cc2[nH]1)Nc1ccc(F)cc1,0.7%[38.3 µM],?,-4.4%,10.4%,-10.8%
CCOCC(=O)N1CCc2ccccc21,16.1%[38.3 µM],-5.6%,3.55µM*,-0.3%,-1.4%
COc1ccc(NC(=O)/C(=C/c2ccc(OC(C)=O)c(OC)c2)NC(C)=O)cc1,6.5%,2.6%,3.98µM*,-1.6%,-14.2%
O=C(CSc1ccsc1[N+](=O)[O-])N1CCN(c2ccccc2)CC1,5.5%,?,?,-1.2%,-3.0%
SMILES,IMPase Li inh,LMNA splice mod,ALDH1A1 block,Luc counter,HPGD block
Cc1ccc(S(=O)(=O)N2c3ccc(S(N)(=O)=O)cc3CC2C)cc1 (stereo not drawn),-0.4%,3.0%,25.1µM*,-1.1%,-5.9%
O=C(CSc1nnc(SCc2ccccc2)s1)N/N=C/C=C/c1ccco1,-1.5%,-9.9%,14.1µM*,-3.9%,28.2µM*
CO[C@H]1COC(=O)CCC[C@H](C)[C@H](OC)COC(=O)C/C=C\[C@@H]1C,.,.,6.4%[13.5 µM],.,.
CC(C)c1nnc(NC(=O)c2cccc(NC(=O)C(F)(F)F)c2)s1,-6.0%,-7.6%[46 µM],22.4µM*,4.1%,.
COc1ccc([C@@H]2CC(=O)c3c(O)cc(O[C@H]4O[C@@H](CO[C@H]5O[C@@H](C)[C@@H](O)[C@@H](O)[C@@H]5O)[C@@H](O)[C@@H](O)[C@@H]4O)cc3O2)cc1O,-3.6%,-11.2%,11.2%[20.9 µM],-0.9%[17.1 µM],1.4%
CCOC(=O)C1CCCN(C(=S)Nc2cc(C)cc(C)c2)C1 (stereo not drawn),2.3%[38.3 µM],7.2%,7.7%,-2.9%,-13.0%
Cc1ccc(-c2noc(CN3CCCCC3)n2)cc1,-7.7%[38.3 µM],8.3%,5.6%,1.0%,-8.2%
Cc1ccc(/C=N/NC(=O)CSc2nnc(-c3ccc(Cl)cc3)n2-c2ccc(Cl)cc2)o1,12.2%,18.8%,10µM*,-2.1%,-3.9%
CCOC(=O)/C(C#N)=C1/C=CN(C)C=N1,-14.9%[38.3 µM],4.8%,14.1µM*,-1.7%,25.1µM*
CC(C)=Cc1c(O)nc2ccccn2c1=O,-4.0%,.,-12.7%,-0.6%,.
Cc1ccc(-c2cc(-c3n[nH]c(=S)n3C)c3ccccc3n2)cc1,-3.8%,.,?,-4.7%,.
O=C(N/N=C(\c1ccccc1)c1ccccn1)c1cccc([N+](=O)[O-])c1,0.2%,17.1%[46 µM],17.8µM*,-0.9%,.
N#CC1=C2N=C(N)c3ccccc3N2C2=C(C(=O)CCC2)C1c1ccc(Cl)cc1 (stereo not drawn),-3.5%,23.2%,0.3%,-1.4%,-4.3%
O=C(CCCSc1nc2ccccc2s1)NCc1ccc2c(c1)OCO2,17.2%,-17.8%,3.55µM*,1.1%,-23.9%
CCn1c(-c2cc(C3CC3)nc3ccccc23)n[nH]c1=S,7.9%,16.6%,?,10.1%,12.6µM*
Cc1ccc(CCNC(=O)Cn2cccc2)cc1,-1.0%[38.3 µM],-7.6%,-10.0%,-4.0%,14.1µM*
NCCCCCCN,-13.5%,.,1.6%,.,-6.4%
O=C(CSc1nnnn1-c1ccccc1)NC1CCCc2ccccc21 (stereo not drawn),.,-0.5%,10µM*,.,.
Cn1ccnc1/C(=N\NC(=O)c1ccccc1)c1cccc([N+](=O)[O-])c1,12.4%,?,?,-4.0%,.
CCOC(=O)c1sc(N)c(C(=O)OC)c1C,6.6%,.,-11.7%,-1.9%,.
COc1cccc(S(=O)(=O)NCc2ccc(C(=O)NCc3ccco3)cc2)c1,-2.8%[38.3 µM],-5.0%,14.1µM*,2.7%,-11.0%
Cc1ccc(CCNS(=O)(=O)c2ccc3c(c2)CC(C)N3C(=O)C2CCC2)cc1 (stereo not drawn),.,8.4%[46 µM],.,.,.
C=CCN1C(=O)C2C3C=CC(C2C1=O)C1C2C(=O)N(CC=C)C(=O)C2C31 (stereo not drawn),-1.8%,.,0.708µM*,2.0%,.
COCCCNC(=O)CCc1nc(-c2ccccc2)no1,28.2%[38.3 µM],-3.7%,-9.9%,0.4%,?
Cc1noc(NS(=O)(=O)c2ccc(NC(=O)CSc3nc4ccccc4[nH]3)cc2)c1C,25.5%[38.3 µM],2.6%,?,2.3%,-19.1%
